Measurements: PubChem BioAssay (NCI)
This is part of a sample that, as a whole, favours compounds with a hit. Of some 83,000 tested, about 20% had one in any assay.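 48-hour exposure, single concentration, 96-well plates; percent growth endpoint where 0 means no net growth. Active: below 10.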 Unmarked numbers belong to inactive results. Active and inactive are the calls of the source.

Columns and labels:
Experiment in all cases: NCI-60 one-dose screen, 48 h (100 = growth as untreated, 0 = no growth, -100 = all killed)
[1] = test system: SR leukemia; conditions: 10 µM unless noted
[2] = test system: RPMI-8226 leukemia; conditions: 10 µM unless noted
[3] = test system: OVCAR-8 ovarian; conditions: 10 µM unless noted
[4] = test system: OVCAR-5 ovarian; conditions: 10 µM unless noted
[5] = test system: OVCAR-4 ovarian; conditions: 10 µM unless noted
[6] = test system: SK-OV-3 ovarian; conditions: 10 µM unless noted
[7] = test system: IGROV1 ovarian; conditions: 10 µM unless noted
[8] = test system: OVCAR-3 ovarian; conditions: 10 µM unless noted
[9] = test system: HS 578T breast; conditions: 10 µM
[10] = test system: NCI/ADR-RES ovarian; conditions: 10 µM unless noted
[11] = test system: BT-549 breast; conditions: 10 µM unless noted
[12] = test system: MDA-MB-435 melanoma; conditions: 10 µM unless noted
[13] = test system: SW-620 colon; conditions: 10 µM unless noted
[14] = test system: MCF7 breast; conditions: 10 µM unless noted
[15] = test system: HCT-116 colon; conditions: 10 µM unless noted
[16] = test system: HCC-2998 colon; conditions: 10 µM unless noted
[17] = test system: KM12 colon; conditions: 10 µM unless noted
[18] = test system: T-47D breast; conditions: 10 µM unless noted

SMILES	growth [1]	growth [2]	growth [3]	growth [4] [%]	growth [5]	growth [6]	growth [7]	growth [8]	growth [9]	growth [10]	growth [11]	growth [12]	growth [13]	growth [14]	growth [15]	growth [16]	growth [17]	growth [18]
O=C(c1ccc(C(F)(F)F)c(Cl)c1)N(Cc1ccc(Cl)cc1)c1ccc(-c2cc(C(F)(F)F)[nH]n2)c(O)c1	20%	1.58% (active)	11%	17.3	19.9%	-4.32% (active)	15.2%	6.9% (active)	3.66% (active)	2.97% (active)	14.6%	10.1%	17.2%	4.31% (active)	3.75% (active)	13.6%	10%	
Nc1nc(N)c2cc(Sc3ccc(Cl)cc3)ccc2n1	7.93% (active)	20.1%	34.8%	39.4	70.2%	59.7%	22.9%	25.7%	45.4%	36.2%	54.7%	28.6%	25.8%	19.7%	16.2%	6.07% (active)	20.5%	56.4%
CCN(CC)CCCC(C)Nc1cnc(C(=O)Nc2ccc(Cl)c3cccnc23)cn1 (stereo not given)	1.42% (active)	2.2% (active)	27.3%	53.3	51.3%	79.5%	44.2%	-23.7% (active)	51.4%	52.2%	80.1%	-57.8% (active)	0.619% (active)	-2.14% (active)		32.6%	30.3%	-49.3% (active)
COc1cc2nccc(Oc3ccc(NC(=O)C4(C(=O)Nc5c(F)cc(F)cc5F)CC4)cc3)c2cc1Oc1ccc(N)cn1	58.5%	50.1%	69.7%	70	28.4%	81.3%	28.1%	75.3%	25.8%	82.3%	74.2%	3.8% (active)	40.3%	31.7%	56.6%	81.5%	15.5%	29%
COc1ccc(C2=CC(c3ccc(OC)cc3Br)N3C=CSC3=N2)cc1 (stereo not given)	-22.1% (active)	-9.05% (active)	73.7%	84.6	79.7%	98.2%	37.8%	37.5%	87.7%	86.5%	30.7%	4.2% (active)	27.3%	10.5%		59.7%	24.1%	54.6%
O=C1OC(c2ccc(-c3ccccc3)cc2)=C/C1=C/c1c(Cl)cccc1Cl	69.6%	84.1%	105%	91.7	89.8%	96.7%	95.4%	97.1%	85.6%	99.3%		104%	95.9%	76%	63%	102%	94.1%	91.3%
CCOC(=O)C1=C(C)NC(SCc2nnc(-c3ccc(Cl)cc3)o2)=NC1c1ccc(Cl)cc1 (stereo not given)	42.9%	35.8%	74.8%	89.6	70%	82.6%	62.3%	70.8%	83.7%	69.9%	75.3%	69.6%	85.9%	49%		79.9%	69.8%	49.9%
CC(C)NCCCCCNc1cc(O)cc2cccnc12	22.5%	66.6%	31.3%	98.8	-5.19% (active)	65.6%	32.2%	28.3%	88.8%	100%	104%	101%	83.1%	43.3%	65.5%	54.6%	100%	31.3%
CNCc1ccccc1CN(CC(=O)Nc1ccc2c(c1)CC1(C2)C(=O)Nc2ncccc21)C(=O)C(C)(C)C (stereo not given)	110%	106%	98.9%	109	104%	108%	92.4%	114%	95.9%	108%	96.3%	95.7%	97.4%	102%		113%	107%	94.1%
C#CCNC(=S)N/N=C(\C)c1ccccn1	3.06% (active)	12.9%	12.4%	35.1	29.1%	30.8%	5.45% (active)	16.6%	70.2%	8.45% (active)	-2.53% (active)	33.1%	34.3%	4.54% (active)	1.22% (active)	35.1%	23.5%	24.1%
Nc1nc2c(c3ncccc13)C(c1ccccc1)Cc1ncccc1-2 (stereo not given)	40.7%	87.4%	93.5%	92.8	94.1%	87.3%	63.3%	62.2%	87.2%	67.7%	72.9%	-0.757% (active)	52.9%	45.6%	63.2%	81.7%	50.4%	71.1%
O=C1OCC2=C1C(c1cccc(Br)c1)c1cc3c(cc1N2CCO)OCCO3 (stereo not given)	29.8%	21.4%	9.03% (active)	39.5	53.4%	32.3%	18.3%	-61.5% (active)	8.74% (active)	8.43% (active)	21.4%	-40.4% (active)	21.3%	18.2%	6.29% (active)		-33.9% (active)	76.9%
CC(C)CC(NC(=O)OCC1c2ccccc2-c2ccccc21)C(=O)O (stereo not given)	93.7%	101%	122%	101	102%	95%	91%	115%	115%	107%	97%	93.7%	116%	89.4%		112%	106%	95.8%
COc1ccc(/C=c2\c(=O)n(-c3ccccc3)c3nn4c(=O)c(=O)[nH]nc4n23)cc1	108%	110%	109%	146	107%	113%	113%	115%	114%	106%	105%	112%	106%	102%	102%	108%	109%	
O=C(CN1CCN(c2ccccc2)CC1)N1CCN(c2nnc(-c3ccc(Cl)cc3)c(-c3ccc(Cl)cc3)n2)CC1	23.1%	-39.6% (active)	68%	111	45.5%	103%	50.7%	64.3%	77.5%	60.4%	46.2%	48.2%	68.8%	33%	25%	62.4%	46.1%	36.1%
CCOC(=O)C1=C(C)NC(SCc2nnc(-c3ccc(Cl)cc3)o2)=NC1c1ccc(Br)cc1 (stereo not given)	38.8%	38.4%	72.7%	93.9	69.6%	82%	65.5%	77.5%	87.1%	67.5%	79.8%	65.1%	91%	44.8%		91.2%	76%	48%
COc1cc(Cn2c(-c3ccccc3)cc3c2-c2oncc2CC3)cc(OC)c1OC	8.51% (active)	40.5%	34.2%	69.1	54.8%	13%	18.4%	-44.3% (active)	-1.69% (active)	4.65% (active)	41.2%	-58.1% (active)	24.3%	14.1%		42.7%	26.2%	38.1%
